About 83,000 compounds went through this panel and 20% of them were active in at least one assay; those are over-represented in the sample as a whole.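 Single-dose data. Exposure time 48 hours. Values below 10 considered active.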 Unmarked numbers belong to inactive results. The source made the active and inactive calls.

The subject of this experiment is OVCAR-4 ovarian. The experiment in a line: NCI-60 one-dose screen, 48 h (100 = growth as untreated, 0 = no growth, -100 = all killed). Particulars: 10 µM unless noted.
For `O=C(O)C(O)C(O)C(=O)O.[NH-]C1CCCCC1[NH-].[Pt+2]` (stereo not drawn), the growth is 106%.

For the molecule `Cc1ccc(Nc2c(C(N)=O)cnc3ccc(-c4csc(N)n4)cc23)cc1`, the growth was 87%.

As for `Cl/C(=N\Nc1ccccc1)c1ccccc1`, the growth is 92.1%.

For the molecule `COc1cc(-c2c3sc(=O)[nH]c3nc3c2c(=O)[nH]n3C(C)C)cc2c1OCO2`, the growth is 86%.

`CC(C)(C)n1cc(-c2ccnc(NCCNS(=O)(=O)c3ccccc3)c2)c(-c2cccc(O)c2)n1`: the growth is 60.6%.

With `COC(=O)C12C3C(=O)N(c4ccc(OC)cc4)C(=O)C3C(c3cn(-c4ccccc4)nc3C)N1[C@H](c1cn(-c3ccccc3)nc1C)[C@@H]1C(=O)N(c3ccc(OC)cc3)C(=O)[C@@H]12` (stereo partly drawn), the growth is 108%.

With `CC/C(Cc1ccccc1)=C(/c1ccc(O)cc1)c1ccc(OCCN2CCCC2)cc1`, the growth is -6.26% (active).

For the molecule `O=C(NC(Cc1ccccc1)C(=O)CCl)OCc1ccccc1` (stereo not drawn), the growth was 62.7%.

Consider `CCCCCC(=O)N(CCCC)CCCC`, for which the growth was 84.6%.

Consider `COc1cccc(/C=C2/C(=O)N(Cc3ccco3)SC2=S)c1OC`, for which the growth was 102%.

For `COc1ccc(-c2cc(/C=C3\C(=O)Nc4ccc(Cl)cc43)[nH]n2)cc1`, the growth is 101%.

Turning to `CCOC(=O)C(C#N)C1CCCCC1` (stereo not drawn), the growth was 118%.

For `CC(C)[C@H]1COC(=O)N1[C@@H]1C(=O)N([C@@H](CCC(=O)N2CCN(C3CCCC3)CC2)C(=O)N[C@@H]2CCCc3ccccc32)[C@@H]1/C=C/c1cccc(Br)c1`, the growth was 53.9%.

These data come from PubChem BioAssay (NCI).
